BAZ2B block = qHTS Assay for Inhibitors of BAZ2B. AlphaScreen BAZ2B-H3K14Ac peptide displacement. Potency, µM (top dose mostly 114 µM), actives largely listed as inhibitors. actives 4.4% (n = 360,000); note: nearly all actives have a fitted effect of over 60% in size
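AlphaScreen displacement of biotin-H3(5-23)K14Ac peptide (50 nM final) from BAZ2B (50 nM final) in PBS pH 7.4, 0.01% Tween-20; complex preformed 30 min RT, then compounds (top 110 uM) 30 min RT, beads 20 min dark.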
PLK1 PBD inh = qHTS for Inhibitors of PLK1-PDB (polo-like kinase 1 - polo-box domain): Primary Screen. Serine/threonine-protein kinase PLK1 (Homo sapiens), P53350. Plk1 PBD binding of FITC phosphopeptide, fluorescence polarization. Potency, µM, usual class: inhibitors. actives 2.8% (n = 360,000). AID 720504, 2013; note: series mostly up to about 57 µM; nearly all actives have a fitted effect of over 65% in size
Target sequence (P53350 whole entry, looked up, the tested form may be a part): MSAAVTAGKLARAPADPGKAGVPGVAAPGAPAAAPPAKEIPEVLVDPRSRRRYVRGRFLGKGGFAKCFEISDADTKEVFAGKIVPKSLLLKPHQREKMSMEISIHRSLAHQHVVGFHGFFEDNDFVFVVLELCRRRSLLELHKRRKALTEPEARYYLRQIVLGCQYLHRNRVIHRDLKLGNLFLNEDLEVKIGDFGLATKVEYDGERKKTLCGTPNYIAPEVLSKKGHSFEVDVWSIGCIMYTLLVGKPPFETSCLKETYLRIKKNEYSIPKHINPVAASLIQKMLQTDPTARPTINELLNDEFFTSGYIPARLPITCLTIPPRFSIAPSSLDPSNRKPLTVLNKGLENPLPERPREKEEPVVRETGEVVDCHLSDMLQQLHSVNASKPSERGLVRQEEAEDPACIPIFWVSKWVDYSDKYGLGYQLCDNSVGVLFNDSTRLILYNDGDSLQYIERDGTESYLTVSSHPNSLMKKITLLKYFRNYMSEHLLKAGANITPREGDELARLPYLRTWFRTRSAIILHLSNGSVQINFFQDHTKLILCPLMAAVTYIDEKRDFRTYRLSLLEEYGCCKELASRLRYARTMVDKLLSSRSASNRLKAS
G9a inh = qHTS Assay for Inhibitors of Histone Lysine Methyltransferase G9a; Histone-lysine N-methyltransferase EHMT2 (Homo sapiens), Q96KQ7; G9a H3K9 monomethylation, AlphaScreen, 2 h; Potency, µM (top dose mostly 102 µM), usual class: inhibitors; actives 8.8% (n = 350,000); AID 504332, 2011; note: nearly all actives have a fitted effect of over 75% in size
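Using a bead-based AlphaScreen, monomethylated H3K9 product from 2 h room-temperature reactions (G9a 20 nM, peptide 500 nM, SAM 20 uM) was detected with 0.5 ug/mL rabbit anti-H3K9me1 antibody.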
HP1b binding inh = HTS for Inhibitors of HP1-beta Chromodomain Interactions with Methylated Histone Tails; Chromobox protein homolog 1 (Homo sapiens), P83916; AlphaScreen HP1-beta / biotin-H3K9me3 peptide binding; Potency, µM (doses to about 114 µM), most hits filed as inhibitors; actives 0.56% (n = 390,000); AID 540317, 2011; note: nearly all actives have a fitted effect of over 70% in size
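HP1-beta protein (50 nM final) preincubated 30 min at room temperature with biotinylated H3(1-18)K9me3 peptide (50 nM) in PBS pH 7.4, 0.01% Tween-20, then compound added for 30 min. AlphaScreen streptavidin donor/nickel chelate acceptor beads (10 ug/mL final), 30 min dark, luminescence read.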
JMJD2A Tudor inh = qHTS Assay for Inhibitors of JMJD2A-Tudor Domain; AlphaScreen JMJD2A-Tudor / H3K4me3 peptide binding; actives 4.4% (n = 390,000); Potency, µM (doses to about 114 µM), actives largely listed as inhibitors; note: nearly all actives have a fitted effect of over 50% in size
12-LOX inh = Primary qHTS assay for inhibitors of human arachidonate 12S-lipoxygenase (ALOX12): Round 2; actives 1.1% (n = 580,000); Polyunsaturated fatty acid lipoxygenase ALOX12 (Homo sapiens), P18054; Potency, µM (series often up to 108 µM), usual class: inhibitors; purified 12hLO, xylenol orange hydroperoxide absorbance; AID 1671190, 2021
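Purified human 12hLO at 150 nM in 25 mM Hepes, 0.01% Triton X-100, pH 7.0, preincubated 15 min at room temperature with compound. Reaction started with 40 uM arachidonic acid, 30 min at room temperature. Hydroperoxide measured by Fe-xylenol orange, 573/405 nm absorbance ratio.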
Hits are given with their value; i = inactive; ? = inconclusive; nt = not tested or not shown; [ ] = another dose, or the depositor's remark. Only some compounds are listed: those with a hit (about 9% of all), similar ones and a draw of the others. Calls come from the whole dose curve; as a rule, active = well fitted curve in the direction sought with a large enough effect; inconclusive = small, poorly fitted or top-dose-only effect, or another doubt; inactive = no such curve, though single readings can be large; an effect the other way counts as inactive or inconclusive.

SMILES | BAZ2B block | PLK1 PBD inh | G9a inh | HP1b binding inh | JMJD2A Tudor inh | 12-LOX inh
NC(=O)c1c(NC(=O)c2ccncc2)sc2c1CCCC2 | i | i | ? | i | i | i
CC1(C)CC(=O)c2cc(NC(=O)c3ccccc3)c(=O)oc2C1 | i | 27µM | i | i | 79µM | i
CCC(C(=O)OCC(=O)N1CCN(c2ccc(OC)cc2)CC1)c1ccccc1 (centres undefined) | ? | i | ? | i | i | i
Nc1sc2c(c1C(=O)NC1CCS(=O)(=O)C1)CCC2 (centres undefined) | i | 17µM | 7.1µM | i | i[11.4 µM] | nt
CCc1nc(C#N)c(NCCc2ccc(OC)c(OC)c2)o1 | nt | nt | nt | nt | nt | i
CC(C)c1onc(C(=O)N(C)Cc2ccccc2)c1[N+](=O)[O-] | ? | i | i | i | i | i
Nc1ccc(C(=O)O)cc1[N+](=O)[O-] | i | i | i | i | i | i
O=c1c2cc(F)ccc2sn1-c1ccc(F)cc1 | 10µM | 3.36µM | i[0.501 µM] | i | 20µM | nt
CCOC(=O)CN1C(=O)S/C(=C\c2ccc3c(c2)OCO3)C1=O | i | i | i | i | i | ?
CC(=O)N(CC(=O)O)c1ccccc1C(=O)O | i | i | 18µM | i | i | ?
COCc1ccc2c(c1)c(OC(C)(C)C(=O)NC1CCOCC1)nn2Cc1ccccc1 | nt | nt | nt | nt | nt | i
O=c1[nH]c(CSc2nnnn2-c2ccc(Cl)cc2)nc2ccccc12 | i | i | i | i | i | i
FC(F)(F)c1ccc(=S)[nH]c1 | nt | nt | nt | nt | nt | 5.01µM
CN(C)c1ccc(NC(=O)CN2CCN(CC(=O)Nc3ccc(Br)cc3)CC2)cc1 | i | nt | 8.9µM | i | i | i
Cc1occc1C(=O)NNC(=S)Nc1cccc([N+](=O)[O-])c1 | i | i | 11.2µM | i | i | i
CN(Cc1ccc(-c2ccccc2)cc1)C(=O)c1ccc(F)cc1 | nt | nt | nt | nt | nt | i
O=C(Nc1ccccc1C(=O)NC(Cc1c[nH]c2ccccc12)C(=O)O)c1ccccc1 (centres undefined) | i | i | nt | i | i | i
CC1CN(CCC(=O)Nc2ccc3c(c2)CCC3)CC(C)O1 (centres undefined) | i | i | ? | i | i | i
CN(C)c1ccnc(C(=O)O)c1 | 22.4µM | i | 4.47µM | i | 0.708µM | i
O=C(O)c1cc(Br)ccn1 | nt | i | 15.8µM | i | 3.16µM | i
CCCNC(=O)c1ccc2c(c1)N(Cc1ccccc1)C(=O)CS2=O (centres undefined) | nt | nt | nt | nt | nt | i
CC(=O)c1ccc2noc(-c3ccccc3)c2c1 | i | i | nt | i | i | ?
COc1cccc(CNC(=O)COC(=O)c2cc(Br)c(Br)s2)c1 | i | i | i[12.7 µM] | i | i | i
CCOc1ccc(NC2C=CS(=O)(=O)C2)cc1 (centres undefined) | i | i | ? | i | i | i
C[C@@H](C(=O)O)[C@H]1C[C@]1(C)[C@H](NC(=O)OCc1ccccc1)c1ccccc1 | i | i | 79µM | i | i | i
SMILES | BAZ2B block | PLK1 PBD inh | G9a inh | HP1b binding inh | JMJD2A Tudor inh | 12-LOX inh
CCN1C(=O)[C@H]2[C@@H](c3ccc(C)cc3)N3C(=O)N(c4ccc(OC)cc4)C(=O)[C@@]3(C)[C@H]2C1=O | i | 21µM | i | i | i | i
CC(=O)Nc1cccc(C(=O)OCC(=O)c2ccc(S(=O)(=O)N3CCCCC3)cc2)c1 | i | i | i | i | i | i
CN1CCN(C(=S)SCC(=O)N2CCCc3ccccc32)CC1 | i | i | nt | i | i | i
COc1ccc(OC)c(NC(=S)N(CCc2c(C)[nH]c3ccccc23)Cc2cccs2)c1 | ? | i | 56µM | i | ? | i
CC1(C)NC(C(=O)O)Cc2c1[nH]c1ccccc21 (centres undefined) | i | i | 25µM | i | i[11.4 µM] | ?
COc1cc(C(=O)Nc2ccc(N3CCOCC3)cc2)ccc1OCc1c(C)noc1C | i | i | 50µM | i | i | i
CCOC(=O)C(Cc1ccc(NC(=O)/C(=C/c2ccccc2)NC(=O)c2ccccc2)cc1)N1C(=O)c2ccccc2C1=O (centres undefined) | i | i | i | i | i | i
COc1cc(NC(=O)COC(=O)CCc2nc3ccccc3c(=O)[nH]2)cc(OC)c1 | nt | i | nt | i | i | i
CC(c1n[nH]c(=S)n1Cc1ccccc1)N(C)C (centres undefined) | i | 19µM | 10µM | i | ? | i
CCN(CC)c1ccc(N=Cc2ccc([N+](=O)[O-])o2)cc1 | 10µM | i | 2.5µM | 22µM | 40µM | ?
CCNC(=O)NC(=O)CNc1ccccc1N(C)Cc1ccccc1 | nt | nt | nt | nt | nt | 7.08µM
Cc1cccn2c(=O)c(C(=O)NCc3ccc(F)cc3)c(O)nc12 | i | nt | i | i | i | i
C=CCNC(=S)Nc1ccc(N2CCOCC2)c(S(=O)(=O)Nc2ccccc2Cl)c1 | ? | i | i | i | i | i
CCCCCCCCNC(=O)/C(C#N)=C/c1ccccc1[N+](=O)[O-] | i | ? | 40µM | i | ? | i
Cc1cc(C)n(-c2nc(C)c(C)c(=O)n2CC(=O)Nc2ccc(Cl)c(Cl)c2)n1 | i | nt | 4.47µM | i | i | i
CCNc1nc(NCC)nc(N/N=C/c2ccc([N+](=O)[O-])o2)n1 | ? | i | 1.8µM | i | i | i
Cc1cc(OCC(=O)N(Cc2ccc(N(C)C)cc2)Cc2ccco2)cc(C)c1Cl | 10µM | nt | 11µM | i | 14µM | i
C=CCOn1c(=O)c(-c2ccc(OC)c(OC)c2)[n+]([O-])c2ccccc21 | i | ? | 8.9µM | i | 89µM | i
COc1ccc(C(=O)N2CCN(C3CCCCC3)CC2)cc1OC | 50µM | i | 10µM | ? | 28µM | 0.63µM
CCOC(=O)/C=C1\CN(C(C)c2ccccc2)S(=O)(=O)c2ccccc21 (centres undefined) | i | i | 17.8µM | i | 79.4µM | ?
Cc1ccc(OCCCCN2CCC(C)CC2)cc1 | 50.1µM | i | i | ? | 3.16µM | nt
CCN1C(=O)/C(=C\c2nc3ccccc3c(=O)n2-c2ccccc2)c2ccccc21 | 50µM | i | ? | i | 45µM | ?
O=C(O)c1ccc(COc2ccc(/C=N/NC(=O)c3cccs3)cc2)cc1 | i | ? | 10µM | i | i | ?
O=C(O)c1ncn(Cc2ccc(Br)cc2)c1C(=O)O | 32µM | i | 4µM | i | i | i
